Measured values: PubChem BioAssay (Tox21)
Inconclusive results are not listed. Active and inactive are the calls of the source. Unless noted, the call rests on the fitted dose curve; in most records, active means well fitted curve in the direction sought with a large enough effect in the repeat runs; inconclusive means weak or mixed curves; inactive means no such curve, though single readings can be large; an effect the other way counts as inactive or inconclusive.

Assays:
[1] = qHTS assay for small molecule agonists of the p53 signaling pathway (AID 651631; calls by dose curve; further: nearly all actives have a fitted effect of over 15% in size)
Procedure, shortened: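 Quantitative high-throughput format: 4,000 p53RE-bla HCT-116 cells/well, 5 h pre-incubation, 16 h compound exposure at 37 °C, 2 h room-temperature substrate step, fluorescence intensity measured.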

[2] = qHTS assay for small molecules that induce genotoxicity in human embryonic kidney cells expressing luciferase-tagged ATAD5 (AID 651632); further: nearly all actives have a fitted effect of over 15% in size
Procedure, shortened: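 Concentration-response screen for ATAD5 upregulation in HEK293T luciferase reporter cells; 16 hr treatment at 37C, then luminescence after 30 min with Amplite at room temperature.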

[3] = qHTS assay for small molecule agonists of the p53 signaling pathway - cell viability (AID 651633; calls by dose curve;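 further: p53RE-bla HCT reporter cells with a stable beta-lactamase p53 reporter; series mostly up to about 83 µM; nearly all actives have a fitted effect of over 30% in size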)
Procedure, shortened: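 p53RE-bla cells were treated with compound for 16 hours at 37 C. Cytotoxicity was then measured as CellTiter-Glo luminescence after 30 min at room temperature.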

[4] = qHTS assay for small molecules that induce genotoxicity in human embryonic kidney cells expressing luciferase-tagged ATAD5 - cell viability (AID 651634; calls by dose curve; further: nearly all actives have a fitted effect of over 25% in size)
Procedure, shortened: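 15.5 hr compound or vehicle exposure of HEK293T cells expressing luciferase-tagged ATAD5 at 37C; live-cell protease activity is read by fluorescence after 30 min of CellTiter-Fluor.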

[5] = qHTS assay for small molecule disruptors of the mitochondrial membrane potential - cell viability (AID 720634; calls by dose curve;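 further: human HepG2 liver cancer cells; series mostly up to about 83 µM; nearly all actives have a fitted effect of over 20% in size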)
Procedure, shortened: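 In this qHTS format, HepG2 cells plated overnight were pinned with compound, incubated 1 hr, and assayed for ATP luminescence with CellTiter-Glo after m-MPI dye addition.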

[6] = qHTS assay for small molecule disruptors of the mitochondrial membrane potential (AID 720635)
Procedure, shortened: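 HepG2 cells exposed to compound 1 hr at 37C, then Mito-MPS dye 30 min. Ratio read of aggregate (540/590 nm) versus monomer (490/535 nm) fluorescence.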

[7] = qHTS assay to test for compound auto fluorescence at 590 nm (red) in HepG2 cells (AID 720674)
Procedure, shortened: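 Fluorescence at 590 nm emission following 540 nm excitation was recorded from HepG2 wells one hour after compound transfer, with DMSO-only wells as vehicle and Rose Bengal sodium equivalency as the scale.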

[8] = qHTS assay to test for compound auto fluorescence at 460 nm (blue) in HEK293 cells (AID 720678)
Procedure, shortened: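 HEK293 cells (2,000 per well, medium with 10% dialyzed FBS) attached for 4-5 hr at 37C, then received compound and stood overnight at 37C, 5% CO2. Blue fluorescence was read at Ex/Em 405/460 nm and expressed relative to triamterene.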

[9] = qHTS assay to test for compound auto fluorescence at 590 nm (red) in HEK293 cells (AID 720679)
Procedure, shortened: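 HEK293 cells (2,000/well, medium with 10% dialyzed FBS) attached for 4-5 hr at 37C, received 23 nL compound and were incubated overnight at 37C, 5% CO2. Red fluorescence was then read at 540/590nm Ex/Em, referenced to Rose Bengal sodium.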

[10] = qHTS assay to test for compound auto fluorescence at 535 nm (green) in HEK293 cells (AID 720680)
[11] = qHTS assay to test for compound auto fluorescence at 460 nm (blue) in HEK293 cell free culture (AID 720681)
Procedure, shortened: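 Compounds were added to cell-free DMEM with 10% FBS and fluorescence read directly. The blue channel used 405 nm excitation and 460 nm emission, with triamterene as the reference fluorophore.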

[12] = qHTS assay to test for compound auto fluorescence at 535 nm (green) in HEK293 cell free culture (AID 720682)
Procedure, shortened: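 Measurement is a direct plate read of green fluorescence (485 nm in, 535 nm out) after compound addition to serum-supplemented DMEM lacking cells, with fluorescein used to express intensities.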

[13] = qHTS assay to test for compound auto fluorescence at 590 nm (red) in HEK293 cell free culture (AID 720683)
Procedure, shortened: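 Cell-free wells of DMEM with 10% FBS received compound, and intrinsic fluorescence was read at excitation/emission 540/590 nm. Values expressed as equivalence to Rose Bengal sodium.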

[14] = qHTS assay to test for compound auto fluorescence at 590 nm (red) in HepG2 cell free culture (AID 720684)
Procedure, shortened: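 Rose Bengal sodium served as the reference for red signal. Test compounds were dispensed into serum-containing MEM (10% FBS) without cells, and plates were read at 540/590 nm.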

[15] = qHTS assay to test for compound auto fluorescence at 535 nm (green) in HepG2 cell free culture (AID 720686)
[16] = qHTS assay to test for compound auto fluorescence at 460 nm (blue) in HepG2 cells (AID 720687)
Procedure, shortened: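 HepG2 cells in MEM with 10% FBS, attached overnight at 37 C, were exposed to compound or DMSO for 1 hr at 37 C, 5% CO2. Blue fluorescence was read at 405/460 nm, with triamterene as reference fluorophore.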

[17] = biological target: Glucocorticoid receptor (Homo sapiens) (UniProt P04150); experiment: qHTS assay to identify small molecule agonists of the glucocorticoid receptor (GR) signaling pathway (AID 720691; active means well fitted activation curve with a large enough effect in the signal ratio in the repeat runs, not every such curve was filed as active; the % refers to the signal ratio)
Procedure, shortened: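 Measures GR pathway activation through a GRE-beta-lactamase reporter stably integrated in HeLa cells, with 18 h compound treatment at 37 C and fluorescence detection using a FRET substrate.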

[18] = biological target: Glucocorticoid receptor (Homo sapiens) (UniProt P04150); experiment: qHTS assay to identify small molecule antagonists of the glucocorticoid receptor (GR) signaling pathway (AID 720692; active means well fitted inhibition curve with a large enough effect in the signal ratio in the repeat runs, not every such curve was filed as active; the % refers to the signal ratio)
Procedure, shortened: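 Tox21 10K library screened in concentration-response for blockade of dexamethasone (5 nM final)-induced GRE-bla reporter activity in HeLa cells; 18 h treatment, fluorescence read.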

[19] = qHTS assay to test for compound auto fluorescence at 535 nm (green) in HepG2 cells (AID 720675)
[20] = qHTS assay to test for compound auto fluorescence at 460 nm (blue) in HepG2 cell free culture (AID 720685)
Procedure, shortened: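 Cell-free plates of MEM plus 10% FBS received 23 nL compound or DMSO vehicle; blue-channel (405/460 nm) intensity scored against triamterene as reference fluorophore.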
On the % scale 0 is the no-effect control and ±100 the full control effect.

Sequence of Glucocorticoid receptor (Homo sapiens) (P04150 whole entry, looked up): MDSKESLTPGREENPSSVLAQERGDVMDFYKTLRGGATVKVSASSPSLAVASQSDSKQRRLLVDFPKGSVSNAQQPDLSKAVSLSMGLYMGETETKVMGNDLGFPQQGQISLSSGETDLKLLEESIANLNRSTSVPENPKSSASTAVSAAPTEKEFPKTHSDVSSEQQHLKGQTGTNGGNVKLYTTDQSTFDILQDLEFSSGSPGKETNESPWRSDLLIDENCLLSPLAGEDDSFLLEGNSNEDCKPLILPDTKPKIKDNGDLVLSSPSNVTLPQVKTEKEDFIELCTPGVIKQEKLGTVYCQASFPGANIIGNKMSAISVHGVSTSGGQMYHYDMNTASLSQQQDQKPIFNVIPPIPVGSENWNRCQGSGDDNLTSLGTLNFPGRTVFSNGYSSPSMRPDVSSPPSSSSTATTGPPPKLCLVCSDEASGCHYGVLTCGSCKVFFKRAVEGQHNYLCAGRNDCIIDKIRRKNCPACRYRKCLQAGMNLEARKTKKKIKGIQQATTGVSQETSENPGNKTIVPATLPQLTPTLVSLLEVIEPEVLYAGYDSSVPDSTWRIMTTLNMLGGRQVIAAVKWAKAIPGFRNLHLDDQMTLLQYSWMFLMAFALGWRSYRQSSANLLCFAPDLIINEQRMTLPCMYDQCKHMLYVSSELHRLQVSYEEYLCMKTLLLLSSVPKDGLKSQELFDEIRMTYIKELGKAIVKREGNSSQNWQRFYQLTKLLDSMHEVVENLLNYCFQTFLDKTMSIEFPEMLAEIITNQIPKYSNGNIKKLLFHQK

CN1CCN(c2c(F)cc3c(=O)c(C(=O)O)cn4c3c2SCC4)CC1
inactive: Potency [1] | Potency [2] | Potency [3] | Potency [4] | Potency [5] | Potency [6] | outcome [7] | outcome [8] | outcome [9] | outcome [10] | outcome [11] | outcome [12] | outcome [13] | outcome [14] | outcome [15] | outcome [16] | Potency [17] | Potency [18]

CC/C=C\CCOC(=O)CCCCC
inactive: Potency [1] | Potency [2] | Potency [3] | Potency [4] | Potency [5] | Potency [6] | outcome [7] | outcome [19] | outcome [8] | outcome [9] | outcome [10] | outcome [11] | outcome [12] | outcome [13] | outcome [14] | outcome [20] | outcome [15]

NCCCN1CCN(CCCN)CC1
inactive: Potency [1] | Potency [2] | Potency [3] | Potency [4] | Potency [5] | Potency [6] | outcome [7] | outcome [19] | outcome [8] | outcome [9] | outcome [10] | outcome [11] | outcome [12] | outcome [13] | outcome [14] | outcome [20] | outcome [15] | outcome [16] | Potency [17] | Potency [18]

Cc1ccccc1C(=O)Nc1ccc(C(=O)N2CCCC(O)c3cc(Cl)ccc32)c(C)c1 (stereo unspecified)
inactive: Potency [1] | Potency [2] | Potency [3] | Potency [4] | Potency [5] | outcome [7] | outcome [19] | outcome [8] | outcome [9] | outcome [10] | outcome [11] | outcome [12] | outcome [13] | outcome [14] | outcome [20] | outcome [15] | outcome [16]

CC(C)CC(=O)OCc1ccccc1
inactive: Potency [1] | Potency [2] | Potency [3] | Potency [4] | Potency [5] | Potency [6] | outcome [7] | outcome [19] | outcome [8] | outcome [9] | outcome [10] | outcome [12] | outcome [14] | outcome [20] | outcome [16] | Potency [17] | Potency [18]

CCN[C@H]1CN(CCCOC)S(=O)(=O)c2sc(S(N)(=O)=O)cc21
inactive: Potency [1] | Potency [2] | Potency [3] | Potency [4] | Potency [5] | Potency [6] | fluorescence, relative to Rose Bengal [7] -0.145% [at 18.6 µM] | fluorescence, % of fluorescein control [19] -0.244% [at 18.6 µM] | fluorescence, % of triamterene [8] 0.009% [at 18.6 µM] | fluorescence, % of fluorescent control [9] 0.0594% [at 18.6 µM] | fluorescence, % of fluorescent control [11] 0.113% [at 18.6 µM] | activity change [12] -0.0447% [at 18.6 µM] | fluorescence, % of fluorescent control [13] -0.021% [at 18.6 µM] | fluorescence, % of Rose Bengal [14] 0.0022% [at 18.6 µM] | fluorescence, % of fluorescent control [20] -0.0073% [at 18.6 µM] | fluorescence, % of fluorescein control [15] 0.0136% [at 18.6 µM] | Potency [17]

Cc1c(C(=O)NCCO)[n+](=O)c2ccccc2n1[O-]
inactive: Potency [1] | Potency [2] | Potency [3] | Potency [4] | Potency [5] | Potency [6] | outcome [7] | outcome [19] | outcome [8] | outcome [9] | outcome [10] | outcome [11] | outcome [12] | outcome [13] | outcome [14] | outcome [20] | outcome [15] | outcome [16] | Potency [17] | Potency [18]
